Measured values published in PubChem BioAssay AID1159580 (chemical genetic matrix, 2015).
The whole screen tested about 5,500 compounds, of which about 2,000 (36%) were called active. Another 18% or so got no clear call; they are omitted. No stated cut-off is given here; in the data, active means normalized growth mostly below about 0.91 (no sharp cut-off); inconclusive means no clear call, values can overlap the other calls; inactive means mostly above about 0.92. This is one part of the list.

Test: chemical genetic growth profiling, strain panel (AID 1159580);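 further: tested at 20 µM; growth read once vehicle control cultures reached saturation at 30 °C; 1 = growth at the plate median or of vehicle wells; lower values mean less growth of the strain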
Details: S. cerevisiae deletion strains, growth OD

Measured: normalized growth

COC(=O)c1c(OC)cc2c(c1C)Oc1c(Cl)c(OC(C)=O)c(Cl)c(C)c1C(=O)O2
inactive: locus YAL021C, strain ccr4, active compounds read low 1.02 | locus YAL026C, strain drs2, active compounds read low 1 | locus YAL030W, strain snc1, active compounds read low 0.994 | locus YBL061C, strain skt5, active compounds read low 0.977 | locus YBR009C, strain hhf1, active compounds read low 1.02 | locus YBR021W, strain FUR4, active compounds read low 1.03 | locus YBR023C, strain chs3, active compounds read low 0.978 | locus YBR171W, strain sec66, active compounds read low 1 | locus YBR229C, strain ROT2, active compounds read low 0.989 | locus YBR231C, strain swc5, active compounds read low 0.987 | locus YBR279W, strain paf1, active compounds read low 0.982 | locus YCL011C, strain gbp2, active compounds read low 1.02 | locus YCL016C, strain dcc1, active compounds read low 0.99 | locus YCL029C, strain bik1, active compounds read low 1.01 | locus YCL061C, strain MRC1, active compounds read low 1.01 | locus YCL069W, strain vba3, active compounds read low 0.998 | locus YCR088W, strain abp1, active compounds read low 0.988 | locus YDL005C, strain med2, active compounds read low 1 | locus YDL035C, strain GPR1, active compounds read low 1.01 | locus YDL040C, strain nat1, active compounds read low 0.955 | locus YDL074C, strain BRE1, active compounds read low 1.05 | locus YDL101C, strain DUN1, active compounds read low 1.01 | locus YDL134C, strain PPH21, active compounds read low 1.02 | locus YDL185W, strain tfp1, active compounds read low 1.01 | locus YDL192W, strain arf1, active compounds read low 1.01 | locus YDR001C, strain nth1, active compounds read low 0.992 | locus YDR069C, strain doa4, active compounds read low 0.998 | locus YDR101C, strain arx1, active compounds read low 1.01 | locus YDR137W, strain rgp1, active compounds read low 0.947 | locus YDR159W, strain sac3, active compounds read low 0.948 | locus YDR162C, strain NBP2, active compounds read low 1.03 | locus YDR195W, strain ref2 1.03 | locus YDR297W, strain sur2, active compounds read low 1 | locus YDR318W, strain mcm21, active compounds read low 1 | locus YDR334W, strain swr1, active compounds read low 0.99 | locus YDR335W, strain msn5, active compounds read low 1 | locus YDR388W, active compounds read low 1.01 | locus YDR392W, strain spt3, active compounds read low 0.866 | locus YDR502C, strain sam2, active compounds read low 1 | locus YEL003W, strain gim4, active compounds read low 1 | locus YEL037C, strain rad23, active compounds read low 0.984 | locus YEL061C, strain CIN8 (second series), active compounds read low 0.979 | locus YEL061C, strain CIN8, active compounds read low 0.999 | locus YER015W, strain faa2, active compounds read low 1.01 | locus YER016W, strain bim1, active compounds read low 0.971 | locus YER110C, active compounds read low 1.02 | locus YER111C, strain swi4, active compounds read low 0.985 | locus YER155C, strain BEM2 (second series), active compounds read low 1.01 | locus YER155C, strain BEM2, active compounds read low 0.992 | locus YER167W, strain BCK2, active compounds read low 1.02 | locus YFR010W, strain ubp6, active compounds read low 0.975 | locus YGL078C, strain dbp3, active compounds read low 1.01 | locus YGL086W, strain mad1, active compounds read low 1.02 | locus YGL167C, strain pmr1, active compounds read low 0.942 | locus YGL173C, strain kem1, active compounds read low 0.983 | locus YGL227W, strain vid30, active compounds read low 1 | locus YGL240W, strain doc1, active compounds read low 0.964 | locus YGL248W, strain PDE1, active compounds read low 1.01 | locus YGL253W, strain hxk2, active compounds read low 0.977 | locus YGR078C, strain PAC10, active compounds read low 1.01 | locus YGR135W, strain pre9, active compounds read low 1.01 | locus YGR252W, strain gcn5, active compounds read low 1.11 | locus YHR013C, strain ard1, active compounds read low 0.966 | locus YHR027C, strain rpn1, active compounds read low 1 | locus YHR030C, strain SLT2, active compounds read low 1 | locus YHR079C, strain IRE1 (second series), active compounds read low 0.997 | locus YHR094C, strain hxt1, active compounds read low 1.01 | locus YHR129C, strain ARP1, active compounds read low 1 | locus YHR142W, strain chs7, active compounds read low 0.985 | locus YHR200W, strain rpn10, active compounds read low 1.02 | locus YIL066C, strain RNR3, active compounds read low 1.03 | locus YIL073C, strain SPO22, active compounds read low 1.09 | locus YIL125W, strain kgd1, active compounds read low 1.02 | locus YIR030C, strain dcg1, active compounds read low 0.998 | locus YJL092W, strain hpr5, active compounds read low 0.992 | locus YJL095W, strain BCK1 (second series), active compounds read low 0.975 | locus YJL095W, strain BCK1, active compounds read low 1.02 | locus YJL115W, strain asf1, active compounds read low 0.996 | locus YJL129C, strain trk1, active compounds read low 1.01 | locus YJL134W, strain LCB3, active compounds read low 0.998 | locus YJL154C, strain vps35, active compounds read low 0.972 | locus YJL164C, strain tpk1, active compounds read low 1.01 | locus YJL166W, strain qcr8, active compounds read low 1.01 | locus YJL168C, strain set2, active compounds read low 0.996 | locus YJL187C, strain SWE1 (second series), active compounds read low 1.02 | locus YJL187C, strain SWE1, active compounds read low 0.975 | locus YJR043C, strain POL32, active compounds read low 1.04 | locus YKL009W, strain mrt4, active compounds read low 1.01 | locus YKL068W, active compounds read low 0.988 | locus YKL085W, strain MDH1 (second series), active compounds read low 1 | locus YKL085W, strain MDH1, active compounds read low 1 | locus YKL160W, strain elf1, active compounds read low 0.982 | locus YKL190W, strain CNB1, active compounds read low 1.01 | locus YKR001C, strain vps1, active compounds read low 1.04 | locus YKR026C, strain gcn3, active compounds read low 0.996 | locus YKR091W, strain srl3, active compounds read low 0.989 | locus YLL001W, strain dnm1, active compounds read low 0.992 | locus YLL026W, active compounds read low 1 | locus YLL041C, strain sdh2, active compounds read low 0.988 | locus YLR027C, strain aat2, active compounds read low 0.986 | locus YLR039C, strain RIC1, active compounds read low 1.02 | locus YLR058C, strain SHM2, active compounds read low 1 | locus YLR102C, strain apc9, active compounds read low 1.01 | locus YLR221C, strain rsa3, active compounds read low 1.01 | locus YLR258W, strain gsy2, active compounds read low 0.998 | locus YLR262C, strain YPT6 (second series), active compounds read low 0.979 | locus YLR262C, strain YPT6, active compounds read low 1.03 | locus YLR268W, strain sec22, active compounds read low 1.02 | locus YLR320W, strain mms22, active compounds read low 0.946 | locus YLR330W, strain CHS5, active compounds read low 0.998 | locus YLR342W, strain FKS1 (second series), active compounds read low 1.05 | locus YLR342W, strain FKS1, active compounds read low 0.978 | locus YLR357W, strain rsc2, active compounds read low 1.02 | locus YLR370C, strain arc18, active compounds read low 0.973 | locus YLR371W, strain rom2, active compounds read low 1.01 | locus YLR384C, strain iki3, active compounds read low 0.961 | locus YLR418C, strain cdc73, active compounds read low 1.07 | locus YML016C, strain PPZ1, active compounds read low 1 | locus YML032C, strain rad52, active compounds read low 1.02 | locus YML120C, strain ndi1, active compounds read low 1.01 | locus YML124C, strain tub3, active compounds read low 1.03 | locus YMR058W, strain fet3, active compounds read low 0.988 | locus YMR078C, strain ctf18, active compounds read low 1.01 | locus YMR125W, strain sto1, active compounds read low 0.997 | locus YMR129W, active compounds read low 0.999 | locus YMR205C, strain PFK2, active compounds read low 0.981 | locus YMR223W, strain ubp8, active compounds read low 1 | locus YMR231W, strain pep5, active compounds read low 0.974 | locus YMR263W, strain SAP30, active compounds read low 1.02 | locus YMR307W, strain GAS1, active compounds read low 1.03 | locus YNL067W, strain RPL9B, active compounds read low 1.02 | locus YNL071W, strain lat1, active compounds read low 0.997 | locus YNL209W, strain ssb2, active compounds read low 1.01 | locus YNL233W, strain BNI4, active compounds read low 1.03 | locus YNL248C, strain rpa49, active compounds read low 0.995 | locus YNL250W, strain rad50, active compounds read low 1.02 | locus YNL271C, strain bni1, active compounds read low 1.02 | locus YNL298W, strain CLA4, active compounds read low 1.03 | locus YNL307C, strain MCK1, active compounds read low 1 | locus YNL322C, strain KRE1 (second series), active compounds read low 1.02 | locus YNR049C, strain mso1, active compounds read low 0.982 | locus YNR052C, strain pop2, active compounds read low 1.01 | locus YOL006C, strain TOP1, active compounds read low 1.29 | locus YOL012C, strain htz1 1.01 | locus YOL147C, strain pex11, active compounds read low 0.999 | locus YOR001W, strain rrp6, active compounds read low 0.988 | locus YOR061W, strain CKA2, active compounds read low 1 | locus YOR069W, strain VPS5, active compounds read low 1.01 | locus YOR070C, strain gyp1, active compounds read low 0.974 | locus YOR080W, strain dia2, active compounds read low 0.977 | locus YOR083W, strain WHI5, active compounds read low 1.03 | locus YOR106W, strain vam3, active compounds read low 1.03 | locus YOR136W, strain idh2, active compounds read low 1.04 | locus YOR144C, strain elg1, active compounds read low 1 | locus YOR184W, strain ser1, active compounds read low 0.995 | locus YOR265W, strain rbl2, active compounds read low 0.981 | locus YOR270C, strain vph1, active compounds read low 0.96 | locus YOR290C, strain snf2, active compounds read low 0.999 | locus YOR316C, strain cot1, active compounds read low 1 | locus YPL051W, strain arl3, active compounds read low 0.976 | locus YPL055C, strain LGE1, active compounds read low 1.07 | locus YPL078C, strain atp4, active compounds read low 0.996 | locus YPL106C, strain sse1, active compounds read low 1.07 | locus YPL240C, strain hsp82, active compounds read low 1 | locus YPR119W, strain clb2, active compounds read low 1 | locus YPR141C, strain kar3, active compounds read low 1.01 | locus YPR163C, strain tif3, active compounds read low 1.02 | locus YPR167C, strain met16, active compounds read low 0.992 | strain wtn01, active compounds read low 1.03
